Results on 24 compounds are retold here after PubChem BioAssay AID743315 (Broad Institute, 2014).

Structures are written as SMILES. Results with a measured potency or affinity are listed apart. Calls of active or inactive are those of the source.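 How the source made its calls: active means cell killing, with a fitted active concentration at or below twice the top valid dose tested; inconclusive means flat curve with moderate cell loss, or an unreliable fit; inactive means effect in the rising direction, plus the rest.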

The assay is described as follows: HEK293T cell cytotoxicity, dose response, cytotoxicity control, plate reader, dry powder, set 10 (AID 743315). The conditions noted are these: HEK293T viability, CellTiter-Glo ATP luminescence, 72 h; series mostly up to 26 µM; activity change, negative = cytotoxicity: at the top concentration.
Turning to `CC(C)(C)c1ccc(OCCn2c(=S)[nH]c3ccccc32)cc1`, the “activity change, negative = cytotoxicity” value is -20.3% (inactive).

In the case of `COc1ccc(OCCn2c(=S)[nH]c3ccccc32)cc1`, the “activity change, negative = cytotoxicity” value is 22.4% (inactive).

Take `Cc1cccc(OCCn2c(=S)[nH]c3cc(C(F)(F)F)ccc32)c1`: the “activity change, negative = cytotoxicity” value is -7.49% (inactive).

For the compound `Cc1ccc(C(C)C)c(OCCn2c(=S)[nH]c3ccc(F)cc32)c1`, the “activity change, negative = cytotoxicity” value is -9.68% (inactive).

On to `CCOc1ccc(OCCn2c(=S)[nH]c3ccccc32)cc1`, for which the “activity change, negative = cytotoxicity” value is -3.01% (inactive).

Take `Cc1ccc(C(C)C)c(OCCn2c(=S)[nH]c3cc(F)ccc32)c1`: the “activity change, negative = cytotoxicity” value is -57.5% (inactive).

For `Cc1ccc(C(C)C)c(OCCn2c(=S)[nH]c3ccccc32)c1`, the call was inactive.

As for `Cc1ccc(C(C)C)c(OCCn2c(=S)[nH]c3cccc(C)c32)c1`, the “activity change, negative = cytotoxicity” value is -17.8% (inactive).

In the case of `Fc1ccccc1OCCn1c(=S)[nH]c2ccccc21`, the “activity change, negative = cytotoxicity” value was -11.8% (inactive).

Take `Cc1ccc(OCCn2cnc3ccccc32)c(C(C)C)c1`: the “activity change, negative = cytotoxicity” value was -41.6% (inactive).

Turning to `Cc1ccc(C)c(OCCn2c(=S)[nH]c3ccccc32)c1`, the “activity change, negative = cytotoxicity” value was -28.3% (inactive).

For `Cc1ccc(C(C)C)c(OCCn2c(CO)nc3ccccc32)c1`, the “activity change, negative = cytotoxicity” value was -16.6% (inactive).

As for `Cc1ccc(OCCn2c(=S)[nH]c3ccccc32)cc1`, the “activity change, negative = cytotoxicity” value was -44.4% (inactive).

With `Cc1ccc(C(C)C)c(OCCn2c(=S)[nH]c3c(Cl)cccc32)c1`, the “activity change, negative = cytotoxicity” value was 30.9% (inactive).

As for `Cc1cccc(OCCn2c(=S)[nH]c3ccccc32)c1C`, the “activity change, negative = cytotoxicity” value is 6.98% (inactive).

`Fc1ccc2[nH]c(=S)n(CCOc3ccccc3)c2c1`: the “activity change, negative = cytotoxicity” value was 10.8% (inactive).

Consider `Fc1cccc(OCCn2c(=S)[nH]c3ccccc32)c1`, for which the “activity change, negative = cytotoxicity” value was 5.7% (inactive).

Regarding `Cc1cccc(OCCn2c(=S)[nH]c3c(F)cccc32)c1`, the compound was classed as inactive.

On to `Cc1ccccc1OCCn1c(=S)[nH]c2ccccc21`, for which the “activity change, negative = cytotoxicity” value was -25.7% (inactive).

For `Cc1ccc(C(C)C)c(OCCn2c(=S)[nH]c3c(C)cccc32)c1`, the “activity change, negative = cytotoxicity” value was 28% (inactive).

Turning to `Cc1cccc(OCCn2c(=S)[nH]c3cc(F)ccc32)c1`, the “activity change, negative = cytotoxicity” value is -4.17% (inactive).

As for `S=c1[nH]c2ccccc2n1CCOc1ccccc1`, the “activity change, negative = cytotoxicity” value is -4.59% (inactive).

As for `Cc1cccc(OCCn2c(=S)[nH]c3ccccc32)c1`, the “activity change, negative = cytotoxicity” value was 16.4% (inactive).

Consider `Cc1ccc(OCCn2c(=S)[nH]c3ccccc32)c(C)c1`, for which the “activity change, negative = cytotoxicity” value is -3.74% (inactive).
